Algae TAG accum: increases triacylglycerol in Chlamydomonas reinhardtii; 44,000 tested, 0.84% active; calls only at 10 µM (by protocol); Chlamydomonas reinhardtii TAG, Nile Red fluorescence, 72 h; AID 1159537; call rule not given here;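 further: hits raise Nile Red signal meaning more stored TAG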
Starred values were filed as active, the others as inactive; i = inactive; + = active, no number. Only a selection was taken, and hits are over-represented in it overall.

SMILES	Algae TAG accum
COc1cc(C(=O)Nc2ccc(S(=O)(=O)N3CCCCC3C)cc2)cc(OC)c1OC (stereo not drawn)	i
O=[N+]([O-])c1ccc(CN2CCc3ccccc3C2)cc1	+
Cc1c(N/C=C/C(=O)c2cccs2)c(=O)n(-c2ccccc2)n1C	+
c1coc(CN2CCN(C3CCCCC3)CC2)c1	+
CS(=O)(=O)c1ccc2nc(NC(=O)c3cncc(Br)c3)sc2c1	i
Cc1ccc(C(=O)Nc2cccc(O)c2)o1	i
c1ccc(CCN2CCN(c3ccccc3)CC2)cc1	+
CCc1cc(-c2n[nH]c(C)c2-c2ccccc2)c(O)cc1O	i
C=CCn1c(SCC(N)=O)nc2sc3c(c2c1=O)CC(C)(C)OC3	i
O=C(CCc1nnc(NC(=O)c2ccc([N+](=O)[O-])cc2Cl)s1)c1ccccc1	i
Cc1c(NC(=O)c2c(O)c3ccccc3n(C)c2=O)c(=O)n(-c2ccccc2)n1C	i
O=[N+]([O-])c1ccc(CN2CCOCC2)cc1	i
N#Cc1c(-n2ncnc2-c2ccc(F)cc2)sc2c1CCCC2	i
O=C(CSc1nc2ccccc2o1)Nc1cc(Cl)ccc1Cl	i
Cc1ccc(C(=O)Nc2ccc(F)cc2F)cc1	i
CC1CN(C(=O)Cc2ccc([N+](=O)[O-])cc2)CC(C)O1 (stereo not drawn)	i
Cc1ccccc1OCCCCN1CCCCC1	i
Fc1ccccc1CSC1=NCCN1	+
O=C(NCc1ccccn1)c1cc(-c2ccc3c(c2)OCO3)nc2ccccc12	i
N#CC1=C(N)Oc2cc(O)ccc2C1c1ccc(F)cc1 (stereo not drawn)	i
COc1ccccc1C(=O)Nc1nnc(/C=C/c2ccccc2)s1	i
COc1cc(OC)c(OC)cc1CNc1ccc(Br)cc1C	i
O=S(=O)(c1ccc(Cl)cc1)n1cccn1	i
C=CCc1ccccc1OCCCN1CCOCC1	i
COc1ccc(CNC2CCCC2)cc1OC	i
SMILES	Algae TAG accum
Cc1cc(NC(=O)CC2SC(N)=NC2=O)no1 (stereo not drawn)	i
COc1ccccc1N1CCN(C2CCN(Cc3c[nH]c4ccccc34)CC2)CC1	i
CN1CCN(CCCOc2cc(Cl)ccc2Cl)CC1	+
CC1CCCN(C(=O)COc2ccc(Cl)cc2)C1 (stereo not drawn)	+
NS(=O)(=O)c1ccc(CNC(=O)c2cc(-c3ccc4c(c3)OCO4)nc3ccccc23)cc1	i
CN1CCN(CCCOc2ccc(Cl)c(Cl)c2)CC1	i
Cc1cccc(Cn2c(C(C)O)nc3ccccc32)c1 (stereo not drawn)	i
Cc1ccc(Cl)cc1NC(=O)CC(=O)Nc1cc(Cl)ccc1C	i
O=Cc1c(Sc2ccc(Cl)cc2)nc2ccccn2c1=O	i
O=C(NC1CCN(Cc2ccccc2)CC1)c1sc2ccccc2c1Cl	i
O=C(NC1CCCCCC1)c1cccc([N+](=O)[O-])c1	i
CSc1ccc(CN2CCSCC2)cc1	+
COc1ccc(NC(=O)CCC2CCCCC2)c(OC)c1	i
O=C(Nc1nc2ccccc2s1)c1cc(I)ccc1Cl	i
Clc1ccc(OCCn2ccnc2)c(Br)c1	i
COc1ccc(-c2ncnn2-c2sc3c(c2C#N)CCCC3)cc1OC	i
Cc1ccc(C(=O)Nc2ccccc2)cc1S(N)(=O)=O	i
COc1ccc(CN2CCN(C/C=C/c3ccccc3)CC2)c(O)c1	i
CCC(C)NC(=O)COc1ccc(OC)cc1 (stereo not drawn)	i
Cn1c(SCC(=O)O)nc2ccccc21	i
Cc1cccc(NS(=O)(=O)c2ccc(NS(=O)(=O)c3ccc(Cl)cc3)cc2)c1	i
COc1ccc(C(=O)Nc2ccc(C(C)C)cc2)cc1[N+](=O)[O-]	i
COc1ccc(CN2CCN(C)CC2)cc1OCc1ccccc1	i
Cc1ccc(OCCOCCN2CCN(C)CC2)c(I)c1	+
COc1cc([N+](=O)[O-])ccc1NC(=O)c1ccc(C)c(C)c1	i
SMILES	Algae TAG accum
COc1ccc(CN(C)C2CCCCC2)cc1	+
CN(C)CCNCC12CC3CC(CC(C3)C1)C2	i
CN(Cc1ccc([N+](=O)[O-])cc1)C1CCCCC1	+
C(=C\c1ccccc1)/CN1CCN(c2ncccn2)CC1	i
O=[N+]([O-])c1cccc(-c2noc(COc3ccc(Br)cc3)n2)c1	i
O=C(c1ccc(F)cc1)N1CCCCCC1	i
O=C(CN1CCOCC1)NC12CC3CC(CC(C3)C1)C2	i
c1cc(CN2CCOCC2)cs1	i
CCN(C(=O)CN1C(=O)c2ccccc2C1=O)c1ccccc1	i
Cc1cc(C)c(C)c(OCC(=O)NCCN2CCOCC2)c1	i
